From the supplement of paper PMC12645437, “Orthogonal IMiD-Degron Pairs Induce Selective Protein Degradation in Cells” (ACS Chemical Biology, 2025)
The full ranking holds about 8,300 sequences; the median of “log2 fold change of degron read counts, EGFP-low vs EGFP+ sorted cells (limma voom), compound-induced degradation” is about -1.1, and the highest 2% start at about 3.2. Shown is part of a subset that was picked to be rich in the highest values.

Biological target: T1, CRBN, Q96SW2
T1 chain: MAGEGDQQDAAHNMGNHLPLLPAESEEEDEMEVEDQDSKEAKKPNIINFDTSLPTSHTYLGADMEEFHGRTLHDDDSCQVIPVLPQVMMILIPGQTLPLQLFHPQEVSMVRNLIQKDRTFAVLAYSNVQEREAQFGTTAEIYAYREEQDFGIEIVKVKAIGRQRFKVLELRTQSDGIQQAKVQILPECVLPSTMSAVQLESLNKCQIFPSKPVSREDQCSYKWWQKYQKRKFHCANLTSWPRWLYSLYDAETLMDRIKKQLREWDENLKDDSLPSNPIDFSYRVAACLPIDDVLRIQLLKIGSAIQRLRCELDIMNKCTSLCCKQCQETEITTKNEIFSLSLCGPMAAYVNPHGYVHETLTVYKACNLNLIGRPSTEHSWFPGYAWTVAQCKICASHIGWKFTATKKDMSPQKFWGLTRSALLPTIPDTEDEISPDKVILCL
Assay: log2 fold change of degron read counts, EGFP-low vs EGFP+ sorted cells (limma voom), compound-induced degradation; higher = more compound-induced degradation of the degron-EGFP fusion; degrons are variants of IKZF1/3 zinc finger 2; compound dose not given here
Details: Jurkat, 18 h

[1] = compound: compound 19 (5-tert-butyl-thalidomide)
[2] = compound: compound 22 (5-morpholino-thalidomide)
[3] = compound: compound 33 (diphenyl IMiD analogue)
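Note: pooled lentiviral library of zinc finger degron-EGFP fusions in mCherry-positive Jurkat cells, FACS-sorted after compound exposure, with degron abundance counted by next-generation sequencing.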

FWCEICGRSFTQKGNLLRHIKL [46F_47W_49E_50I_52G_53R_54S_55F_67L_, Q9UKT9]
log2 fold change of degron read counts [1]: 0.727
log2 fold change of degron read counts [2]: 1.06
log2 fold change of degron read counts [3]: 0.626
log2 fold change of degron read counts (compound: thalidomide): -1.3

FWCPVCGAFFTQKGNLLRHIKL [46F_47W_49P_50V_52G_53A_54F_55F_67L_, Q9UKT9]
log2 fold change of degron read counts [1]: 2.23
log2 fold change of degron read counts [2]: 2.56
log2 fold change of degron read counts [3]: 1.97
log2 fold change of degron read counts (compound: thalidomide): 0.614

FICNVCGACFTQKGNLLRHIKL [46F_47I_49N_50V_52G_53A_54C_55F_67L_, Q9UKT9]
log2 fold change of degron read counts [1]: -2.35
log2 fold change of degron read counts [2]: -0.443
log2 fold change of degron read counts [3]: 0.594
log2 fold change of degron read counts (compound: thalidomide): 0.469

FRCNQCGHHFTQKGNLLRHIKL [46F_47R_49N_50Q_52G_53H_54H_55F_67L_, Q9UKT9]
log2 fold change of degron read counts [1]: -2.62
log2 fold change of degron read counts [2]: -2.49
log2 fold change of degron read counts [3]: -2.68
log2 fold change of degron read counts (compound: thalidomide): -2.74

FMCNVCGAVFTQKGNLLRHIKL [46F_47M_49N_50V_52G_53A_54V_55F_67L_, Q9UKT9]
log2 fold change of degron read counts [1]: -2.62
log2 fold change of degron read counts [2]: -1.87
log2 fold change of degron read counts [3]: 0.807
log2 fold change of degron read counts (compound: thalidomide): -0.813

FCCEVCGAWFTQKGNLLRHIKL [46F_47C_49E_50V_52G_53A_54W_55F_67L_, Q9UKT9]
log2 fold change of degron read counts [1]: -0.654
log2 fold change of degron read counts [2]: -0.581
log2 fold change of degron read counts [3]: 0.156
log2 fold change of degron read counts (compound: thalidomide): -0.895

FKCEICGADFTQKGNLLRHIKL [46F_47K_49E_50I_52G_53A_54D_55F_67L_, Q9UKT9]
log2 fold change of degron read counts [1]: -1.37
log2 fold change of degron read counts [2]: -3.36
log2 fold change of degron read counts [3]: -2.54
log2 fold change of degron read counts (compound: thalidomide): -1.55

FFCPQCGAHFTQKGNLLRHIKL [46F_47F_49P_50Q_52G_53A_54H_55F_67L_, Q9UKT9]
log2 fold change of degron read counts [1]: 0.0594
log2 fold change of degron read counts [2]: 0.455
log2 fold change of degron read counts [3]: 0.502
log2 fold change of degron read counts (compound: thalidomide): -0.835

FSCPICGRAFTQKGNLLRHIKL [46F_47S_49P_50I_52G_53R_54A_55F_67L_, Q9UKT9]
log2 fold change of degron read counts [1]: -0.662
log2 fold change of degron read counts [2]: -1.1
log2 fold change of degron read counts [3]: 0.646
log2 fold change of degron read counts (compound: thalidomide): 0.0583

FGCPICGAQFTQKGNLLRHIKL [46F_47G_49P_50I_52G_53A_54Q_55F_67L_, Q9UKT9]
log2 fold change of degron read counts [1]: 3.58
log2 fold change of degron read counts [2]: 2.65
log2 fold change of degron read counts [3]: 1.84
log2 fold change of degron read counts (compound: thalidomide): 1.37

FNCPICGAQFTQKGNLLRHIKL [46F_47N_49P_50I_52G_53A_54Q_55F_67L_, Q9UKT9]
log2 fold change of degron read counts [1]: 2.48
log2 fold change of degron read counts [2]: 1.86
log2 fold change of degron read counts [3]: 1.27
log2 fold change of degron read counts (compound: thalidomide): 1.1

FHCPICGAQFTQKGNLLRHIKL [46F_47H_49P_50I_52G_53A_54Q_55F_67L_, Q9UKT9]
log2 fold change of degron read counts [1]: 2.46
log2 fold change of degron read counts [2]: 2.8
log2 fold change of degron read counts [3]: 2.49
log2 fold change of degron read counts (compound: thalidomide): 1.66

FCCPICGAQFTQKGNLLRHIKL [46F_47C_49P_50I_52G_53A_54Q_55F_67L_, Q9UKT9]
log2 fold change of degron read counts [1]: 2.39
log2 fold change of degron read counts [2]: 2.66
log2 fold change of degron read counts [3]: 2.87
log2 fold change of degron read counts (compound: thalidomide): 1.93

FQCPICGAQFTQKGNLLRHIKL [46F_47Q_49P_50I_52G_53A_54Q_55F_67L_, Q9UKT9]
log2 fold change of degron read counts [1]: 0.697
log2 fold change of degron read counts [2]: 2.72
log2 fold change of degron read counts [3]: 2.41
log2 fold change of degron read counts (compound: thalidomide): 3.65

FDCPICGAQFTQKGNLLRHIKL [46F_47D_49P_50I_52G_53A_54Q_55F_67L_, Q9UKT9]
log2 fold change of degron read counts [1]: 2.24
log2 fold change of degron read counts [2]: 1.5
log2 fold change of degron read counts [3]: 1.26
log2 fold change of degron read counts (compound: thalidomide): 2.56

FMCEICGHLFTQKGNLLRHIKL [46F_47M_49E_50I_52G_53H_54L_55F_67L_, Q9UKT9]
log2 fold change of degron read counts [1]: -2.89
log2 fold change of degron read counts [2]: -3.26
log2 fold change of degron read counts [3]: -2.2
log2 fold change of degron read counts (compound: thalidomide): -2.63

FNCPICGRWFTQKGNLLRHIKL [46F_47N_49P_50I_52G_53R_54W_55F_67L_, Q9UKT9]
log2 fold change of degron read counts [1]: -0.803
log2 fold change of degron read counts [2]: -0.856
log2 fold change of degron read counts [3]: 0.232
log2 fold change of degron read counts (compound: thalidomide): -0.248

FTCSVCGHFFTQKGNLLRHIKL [46F_47T_49S_50V_52G_53H_54F_55F_67L_, Q9UKT9]
log2 fold change of degron read counts [1]: -1.8
log2 fold change of degron read counts [2]: -2.26
log2 fold change of degron read counts [3]: -2.2
log2 fold change of degron read counts (compound: thalidomide): -2.2
